Source: PubChem
ATXN2 expr inh – reduces ATXN2 reporter expression in HEK-293 cells; HEK-293 ATXN2-luciferase reporter, luminescence, 24 h; Potency, µM (titrated, usually from 57 µM), inactives show at the top dose activity change, negative = inhibition, most hits filed as inhibitors; 360,000 tested, 0.72% active; also: potency is read from the fitted curve at half-maximal effect; % is scaled to controls: 0 for no effect and ±100 for the full control effect; nearly all actives have a fitted effect of over 55% in size
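qHTS (up to 57 uM final) was run with 24 h compound exposure of reporter cells at 37 °C. Each well was multiplexed: SteadyGlo luminescence measured ATXN2-luciferase expression after a fluorogenic Gly-Phe-AFC viability readout (25 uM final).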
IL1B secr inh – blocks inflammasome-driven IL-1 beta release | THP-1 LPS/ATP IL-1B secretion, AlphaLISA, 16 h; stronger effect = lower value | activity change, % at 57.5 µM | 360,000 tested, 4.7% active | AID 743279; in the data active = activity change below about -50%; inconclusive = mostly about -30% to -49%; also: % is scaled to controls: 0 for no effect and ±100 for the full control effect
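THP-1 cells pretreated 1 hr with compounds (up to 57.5 uM final), then stimulated with LPS (250 ng/mL final) plus ATP (1.25 mM final); secreted IL-1B measured by AlphaLISA after 16 hr, decreased signal indicating inhibition.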
USP1 inh – USP1/UAF1 (human) deubiquitinase inhibition. O94782. recombinant USP1/UAF1, Ub-Rhodamine cleavage fluorescence. Potency, µM (titrated, usually from 57.1 µM), for the others: top-dose activity change, negative = inhibition, usual class: inhibitors. 390,000 tested, 0.23% active. AID 743255; also: potency is read from the fitted curve at half-maximal effect; % is scaled to controls: 0 for no effect and ±100 for the full control effect; nearly all actives have a fitted effect of over 60% in size
Target sequence (O94782 whole entry, looked up): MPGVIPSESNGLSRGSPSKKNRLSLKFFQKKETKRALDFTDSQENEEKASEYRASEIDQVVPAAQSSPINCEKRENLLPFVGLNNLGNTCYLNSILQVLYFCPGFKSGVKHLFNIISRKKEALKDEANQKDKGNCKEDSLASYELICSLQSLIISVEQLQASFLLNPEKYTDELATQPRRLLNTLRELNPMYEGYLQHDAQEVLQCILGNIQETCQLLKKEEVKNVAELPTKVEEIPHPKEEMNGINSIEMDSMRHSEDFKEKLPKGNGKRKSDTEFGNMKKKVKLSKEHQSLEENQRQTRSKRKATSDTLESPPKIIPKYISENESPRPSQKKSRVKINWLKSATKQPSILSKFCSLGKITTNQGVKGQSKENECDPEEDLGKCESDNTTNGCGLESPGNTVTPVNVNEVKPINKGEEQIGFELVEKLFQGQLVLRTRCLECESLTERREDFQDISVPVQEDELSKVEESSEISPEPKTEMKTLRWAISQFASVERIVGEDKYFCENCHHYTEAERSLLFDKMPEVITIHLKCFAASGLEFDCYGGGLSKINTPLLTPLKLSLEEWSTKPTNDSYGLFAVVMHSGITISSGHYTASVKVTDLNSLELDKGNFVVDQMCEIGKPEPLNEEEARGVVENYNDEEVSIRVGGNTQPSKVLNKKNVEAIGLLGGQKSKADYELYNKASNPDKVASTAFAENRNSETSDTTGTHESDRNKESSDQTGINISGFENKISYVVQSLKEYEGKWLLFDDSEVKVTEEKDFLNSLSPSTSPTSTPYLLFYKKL
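In this screen, compounds sit with the deubiquitinase complex (1nM) for 15 min at room temperature before Ub-Rho is added at 150nM final. Fluorescence rise is then followed for 6 reads every 60 seconds.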
USP2a inh – inhibitors of human ubiquitin-specific protease USP2a | USP2 core, Ub-CHOP2 coupled fluorogenic reporter, 485/531 | Potency, µM (doses to about 38.3 µM), for the others: top-dose activity change, negative = inhibition, actives largely listed as inhibitors | 330,000 tested, 0.01% active;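 also: potency is read from the fitted curve at half-maximal effect; plate controls were DMSO wells for no effect and full inhibition by NEM control for full effect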
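Deubiquitinase activity read as fluorescence (485/531 nm) after Ub-CHOP2 cleavage activates the enterokinase reporter on its substrate; USP2 core 10nM, Ub-CHOP2 and substrate 25nM each, 30min compound preincubation then 60min RT; data normalized to NEM, curves fitted.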
ATXN viability – viability counter-screen for ATXN expression inhibitors; 400,000 tested, 0.49% active; Potency, µM (titrated, usually from 56.7 µM), usual class: cytotoxic; S2 cells (HEK-293 line with an ATXN2-luciferase reporter) viability, CellTiter-Fluor protease fluorescence, 24 h; also: potency is read from the fitted curve at half-maximal effect; nearly all actives have a fitted effect of over 40% in size
Numbers without * were called inactive; i = inactive; ? = inconclusive; nt = not tested or not shown. Shown are actives, neighbours in structure and some others; about 4.8% of the full set was active somewhere. Unless noted, calls follow the shape of the dose curve; as a rule, active = well fitted curve in the direction sought with a large enough effect; inconclusive = small, poorly fitted or top-dose-only effect, or another doubt; inactive = no such curve, though single readings can be large; an effect the other way counts as inactive or inconclusive.

SMILES	ATXN2 expr inh	IL1B secr inh	USP1 inh	USP2a inh	ATXN viability
CN(C)c1ccc(C(CNS(=O)(=O)c2ccc(F)cc2)c2c[nH]c3ccccc23)cc1 (stereo not drawn)	16.9%	-63.6*	-10.4%	1.8%	i
COc1ccc(NC(=O)Nc2ccc(Cc3ccncc3)cc2)c(OC)c1	-1.7%	-51.4*	-24.9%	3.0%	i
O=S(=O)(CC(CN1CCCCC1)N1CCCCC1)c1ccccc1 (stereo not drawn)	nt	-96.7*	-11.5%	-0.4%	nt
CCn1c(-c2ccccc2F)nc2cc(C(=O)NC(c3ccccn3)C(F)(F)F)cc(NC(C)=O)c21 (stereo not drawn)	nt	nt	nt	nt	i
COc1ccccc1N1CCN(c2nc(C)nc3c2oc2ccccc23)CC1	35.5µM*	-10.0	-14.4%	-7.3%	?
CN1CCN(C(=O)CSc2nc(-c3cccs3)cc(-c3cccs3)c2C#N)CC1	-20.6%	-28.2	-22.5%	1.8%	i
Cc1ccc(C2=CC(=O)C[C@H](c3ccc(Cl)cc3)C2)cc1	4.0%	17.8	-2.9%	-5.3%	i
O=c1[nH]c2ccccc2c2oc(CCl)nc12	-22.0%	-101.3*	0.3%	0.5%	i
CCc1ccc2[nH]c(=O)c(CN(CCCN3CCOCC3)C(=O)Nc3cccc(Cl)c3)cc2c1	-27.2%	-62.4*	-10.9%	-2.2%	?
COc1ccc(C[C@H]2CN3C(=NC[C@H]3Cc3ccccc3)N2CCNC(=O)c2ccc(C)c(Br)c2)cc1	?	-51.5*	4.4%	-15.5%	28.2µM*
CCOc1ccc(N)c(SSc2cc(OCC)ccc2N)c1	nt	0.0	-22.0%	1.0%	1µM*
COc1cc(C(=O)NCC2CCCO2)ccc1OCc1ccc(Cl)cc1 (stereo not drawn)	-3.3%	0.0	-20.9%	-3.6%	i
Cc1nc2ccccn2c1C(=O)CSc1cccc(Cl)c1	-20.9%	-69.6*	-23.4%	-2.1%	i
Cn1ncc2c(O/N=C(\N)c3ccc(C(C)(C)C)cc3)ncnc21	?	-101.3*	-15.6%	-1.4%	nt
COCCCNC1=C(Cl)C(=O)c2ccccc2C1=O	?	-6.7	?	3.3%	i
CN(Cc1ccccc1)C(=O)[C@@H]1CCCN1C(=O)OC(C)(C)C	-1.1%	-0.8	nt	nt	i
CSc1nc(SC(C)C(=O)O)c2c3c(sc2n1)COC(C)(C)C3 (stereo not drawn)	2.2%	-0.1	-3.5%	3.6%	i
COc1ccc([C@H]2CC(=O)C=C(c3cccc(C(C)C)c3)C2)cc1OC	-34.7%	-50.6*	?	0.4%	?
COc1ccccc1NS(=O)(=O)c1cccc(NC(=O)Nc2cccc(Cl)c2)c1	0.0%	-65.0*	-24.2%	-14.5%	nt
COc1ccc(CC(N)c2csc(NC(=O)Nc3ccccc3C(C)(C)C)n2)cc1 (stereo not drawn)	?	-52.2*	nt	nt	nt
CCOc1ccc(NS(=O)(=O)c2ccc(C(=O)N3CCCCCC3)cc2)cc1	-27.6%	-13.7	-5.6%	-4.5%	i
Cn1c(SCC(=O)N2CCc3ccccc3C2)nnc1-c1ccncc1	-7.2%	23.4	-17.4%	1.0%	i
CC(=O)c1ccc(C(=O)NCC2Cc3cccc(-c4ncccn4)c3O2)cc1 (stereo not drawn)	nt	nt	nt	nt	i
COC(=O)[C@@H](Cc1c[nH]c2ccccc12)NC(=O)CNC(=O)c1ccccc1OC	3.1%	-99.5*	-10.0%	-0.8%	i
CCCn1nc(C(=O)OCC(=O)Nc2cccc(OC)c2)c2ccccc2c1=O	11.4%	46.6	-15.6%	1.6%	i
N#Cc1c(-n2ncnc2-c2cccc(Cl)c2)sc2c1CCCCC2	16.5%	nt	-16.2%	nt	i
CCCS(=O)(=O)NC(=O)C1(C)CCCN(C(=O)c2cc(C)n(C(C)(C)C)n2)C1 (stereo not drawn)	3.5%	51.8	nt	nt	i
CCN(CC)CCCNC(=O)c1ccc2c3n(nc2c1)-c1ccc(Cl)cc1CO3	?	-60.5*	-20.4%	1.4%	?
CC(=O)c1cnn(-c2ccc(Cl)cc2)c1C	2.2%	8.9	-8.8%	0.4%	i
